# Vaccinia Venus – inhibitors of vaccinia virus (Venus reporter); Potency, µM (doses to about 36.5 µM), for the others: at the top dose activity change, negative = inhibition, actives largely listed as inhibitors; actives 0.46% (n = 330,000); Vaccinia virus Venus reporter expression, fluorescence; AID 720580; calls by dose curve; tested in A549 cells; note: nearly all actives have a fitted effect of over 30% in size
# TbPYK inhibitor – T. brucei pyruvate kinase inhibition. TbPYK enzyme, Kinase-Glo Plus ATP luminescence, 45 min. Potency, µM (highest dose often 76.8 µM), for inactives: at the highest dose activity, negative = inhibition, actives largely listed as inhibitors. actives 0.12% (n = 410,000); note: nearly all actives have a fitted effect of over 50% in size
#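 Luminescence from Kinase-Glo Plus, added after a 45-minute room-temperature reaction, served as the end-point read-out. The enzyme and substrate were preincubated with compound before ADP (130 uM final) initiated turnover. Concentration-effect curves came from normalized qHTS data.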
# RE007 growth inh – less growth of the S. pombe RE007 Vpr strain; actives 0.21% (n = 360,000); AID 651644; Potency, µM (titrated, usually from 92.2 µM), for the others: at the highest dose activity change, negative = less growth, usual class: inhibitors; S. pombe RE007 Vpr strain, BacTiter-Glo ATP luminescence, 24 h; active = well fitted falling curve with a large enough effect; inconclusive = small, poorly fitted or top-dose-only effect; inactive = no such curve, though single readings can be large or run the other way; note: nearly all actives have a fitted effect of over 50% in size
#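 Fission yeast RE007 carrying one integrated HIV-1 vpr copy, seeded at OD 0.01 in PMG+AL medium with 23 nL pinned compound. Grown 24 h at 30 degrees; viability read by BacTiter-Glo luminescence after 5 min.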
# VACV mCherry inh – vaccinia inhibition (mCherry reporter) | Vaccinia virus mCherry reporter infection, fluorescence | Potency, µM (titrated, usually from 36.5 µM), without a hit: at the top dose activity change, negative = inhibition, usual class: inhibitors | actives 0.63% (n = 310,000); calls by dose curve; tested in A549 cells; note: nearly all actives have a fitted effect of over 35% in size
# LmPK inhibitor – blocks Leishmania mexicana pyruvate kinase activity; Q27686; purified LmPK, Kinase-Glo ATP luminescence, 1 h; Potency, µM (titrated, usually from 57.5 µM), for the others: top-dose activity change, negative = inhibition, usual class: inhibitors; actives 0.37% (n = 290,000); AID 1721
# Target sequence (Q27686 whole entry, looked up): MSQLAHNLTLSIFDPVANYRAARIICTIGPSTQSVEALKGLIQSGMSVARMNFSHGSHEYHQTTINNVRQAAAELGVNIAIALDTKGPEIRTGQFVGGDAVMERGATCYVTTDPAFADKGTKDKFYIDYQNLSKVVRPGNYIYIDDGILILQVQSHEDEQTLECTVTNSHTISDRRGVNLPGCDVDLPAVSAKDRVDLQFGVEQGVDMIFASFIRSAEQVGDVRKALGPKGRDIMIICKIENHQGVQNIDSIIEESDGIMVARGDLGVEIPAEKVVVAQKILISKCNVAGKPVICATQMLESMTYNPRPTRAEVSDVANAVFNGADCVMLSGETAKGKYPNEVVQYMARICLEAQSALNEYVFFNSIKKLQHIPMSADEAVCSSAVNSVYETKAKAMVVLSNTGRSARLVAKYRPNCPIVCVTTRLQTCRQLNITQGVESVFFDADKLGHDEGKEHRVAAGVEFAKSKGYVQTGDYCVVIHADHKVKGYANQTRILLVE
#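 In 50 mM imidazole pH 7.2 with 7 mM MgCl2, LmPK (0.1 nM) turned over PEP (0.5 mM) and ADP (0.1 mM) for 1 h at room temperature. Luciferase read-out of ATP.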
# AMA1-RON2 inh – AMA1-RON2 (P. falciparum) interaction inhibition; AlphaScreen AMA1-biotinylated RON2 peptide binding; Potency, µM (titrated, usually from 58.2 µM), for inactives: at the top dose activity change, negative = inhibition, hits mostly inhibitors; actives 0.2% (n = 360,000);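 note: 0% = vehicle wells and -100% = peptide control; nearly all actives have a fitted effect of over 45% in size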
#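 AMA1 (3D7) with his tag at 25 nM final met compounds first, then biotinylated RON2 peptide at 25 nM; detection used donor plus acceptor beads, 10 µg/mL apiece, read by AlphaScreen after 30 min at room temperature.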
# * hit, by the source's call; i = inactive; ? = inconclusive; nt = no result given; ! = not confirmed by another sample; [ ] = remark or other dose. Sampled rows, rich in hits. Any-hit rate of the full collection: about 1.3%. Unless noted, calls come from the whole dose curve; as a rule, active = well fitted curve in the direction sought with a large enough effect; inconclusive = small, poorly fitted or top-dose-only effect, or another doubt; inactive = no such curve, though single readings can be large; an effect the other way counts as inactive or inconclusive. Unless noted, % is set by controls: 0 for no effect and ±100 for the full control effect; potency is the fitted concentration of half-maximal effect.
SMILES,Vaccinia Venus,TbPYK inhibitor,RE007 growth inh,VACV mCherry inh,LmPK inhibitor,AMA1-RON2 inh
Cc1ccc(O)c(NC2=C(Cl)C(=O)N(Cc3ccccc3)C2=O)c1,-19%,35µM*,4%,?,-9%,22%
COc1ccc(OC)c(N=C2C(=O)Nc3ccccc32)c1,nt,13%,-7%,nt,6%,12%
CC(=O)c1ccccc1-c1ccc2c(c1)CC(CNC(=O)C[C@@H]1C[C@@H](C)NC(=S)N1)O2 (some centres undefined),1%,nt,nt,-11%,nt,nt
CC12CC3(C)CC(C)(C1)CC(C(=O)NC1=NCCS1)(C2)C3,nt,1%,25µM*,nt,nt,8%
CCCCC(CC(O)COCCC)c1n[nH]c(=S)n1-c1ccccc1 (centres undefined),-3%,11µM*,24%,-19%,?,13%
O=C(COc1ccccc1)Nc1nccs1,-11%,-16%,-9%,i,14µM*,0%
Cc1cnc(-n2ncc(C(=O)NCC3COCCO3)c2C2CC2)nc1-c1cccs1 (centres undefined),-8%,nt,nt,-18%,nt,nt
CC(=O)Nc1cc(O)c2nonc2c1O,3.5µM*,nt,nt,11µM*,nt,nt
CCOc1cc(/C=N/N=C2/NC(=O)C(CC(=O)O)S2)ccc1OCc1ccccc1Cl (centres undefined),6%,-16%,-11%,i,22µM*,20%
Cc1ccc(C(=O)N(Cc2ccc(N(C)C)cc2)CC2CCCO2)cc1 (centres undefined),-9%,-8%,nt,-3%,nt,nt
COc1cccc(CC(=O)Nc2ccc(-c3nc4ccccc4s3)cc2)c1,-6%,3%,nt,-9%,nt,nt
c1ccc2c(Cc3c[nH]c4ccccc34)c[nH]c2c1,-9%,nt,nt,-10%,nt,nt
Cc1cc(-c2n[nH]c(=S)n2/N=C/c2cc([N+](=O)[O-])ccc2Cl)n[nH]1,-14%,4µM*,11%,-16%,15%,7%[11.6 µM]
C=C1C(=O)O[C@@H]2C[C@@H](C)[C@@H]3C=CC(=O)[C@@]3(C)[C@@H](O)[C@H]12,10µM*!,4%,5%[18.4 µM],?,-3%,10%
COc1ccccc1CN1CCC2(CCC(CNC(=O)c3ccccc3N(C)C)O2)CC1 (centres undefined),-2%,nt,nt,-16%,nt,nt
S=c1[nH]nc(-c2ccc(Cl)cc2Cl)n1Cc1ccccc1,0%,-27%,?,-5%,?,63%
Cc1c(C(=O)NCC(C)(C)N2CCOCC2)cnn1-c1nccc(-c2cccs2)n1,-9%,nt,nt,-12%,nt,nt
CCc1nnc(N/N=C\c2ccc(OC(C)=O)c(OC)c2)n1N,nt,-7%,-13%,nt,-2%,33%
Cc1cccc(CNC(=O)c2cnn(-c3nccc(-c4cc5ccccc5o4)n3)c2C2CC2)n1,-11%,nt,nt,-21%,nt,nt
CCC1CN(CC(=O)NCc2ccc3c(c2)OCO3)Cc2ccc(Cl)cc2O1 (centres undefined),-6%,nt,nt,-12%,nt,nt
CCc1ccc(OCC2c3cc(OC)c(OC)cc3CCN2C(=O)Cc2ccc(OC)c(OC)c2)cc1 (centres undefined),?,-2%,nt,35µM*,nt,nt
CC12CCC(=O)CC1CCC1C2CCC2(C)C1CCC2(C)O (centres undefined),nt,-10%,nt,nt,nt,nt
O=C(N/N=C/c1cn(Cc2cccc(F)c2)c2ccccc12)c1cc(O)cc(O)c1,nt,1%,30%,nt,15%,25µM*
CCC1CC(/C(C)=N/NC(N)=O)OC1=O (centres undefined),-7%,-2%,-5%,-13%,3%,-9%
COc1ccc(N2CCC(CNC(=S)Nc3cc(C)ccc3C)C2)cc1 (centres undefined),nt,-14%,-5%,nt,5%,?
SMILES,Vaccinia Venus,TbPYK inhibitor,RE007 growth inh,VACV mCherry inh,LmPK inhibitor,AMA1-RON2 inh
CN(Cc1ccco1)C(=O)c1cc(NC(=O)C2CCC2)c2c(c1)nc(-c1ccncc1)n2C,-7%,nt,nt,-7%,nt,nt
CCC1CSC(Nc2ccc(C(=O)/C=C/c3ccc(OC)c(OC)c3)cc2)=N1 (centres undefined),?,0%,-20%,11µM*,1%,4%
O=C1C2C(C(=O)N1/N=C/c1ccc(N3CCCCC3)o1)C1C=CC2C12CC2 (centres undefined),-3%,25µM*,0%,-7%,-9%,8%
O=C(O)CCCCCCCCCCP(=O)(c1ccccc1)c1ccccc1,-6%,-2%,12%,4%,-1%,10%
COc1ccc(NC(=O)c2oc3ccccc3c2NC(=O)C2CC2)c(OC)c1,9%[7.34 µM],-2%,-5%,-5%[7.34 µM],7%,4.5µM*
CCN1CCOC(CC(=O)Nc2ccc([N+](=O)[O-])cc2)C1=O (centres undefined),-7%[7.34 µM],1%,45µM*,i[7.34 µM],-3%,-15%
O=C(O)CCn1cc(C=C2C(=O)NC(=S)NC2=O)c(-c2cc3ccccc3oc2=O)n1,23%,14µM*,-8%,-10%,6%,-13%
CCOc1ccc(N2C(=O)CC(SCCN)C2=O)cc1 (centres undefined),nt,0%,20µM*,nt,-28%,?
c1cncc(OC2CCN(Cc3ccc4c(c3)CN(Cc3nc5ccccc5s3)CCO4)CC2)c1,8%,nt,nt,-9%,nt,nt
COc1cccc(CN2CCN(Cc3cccc(F)c3)CC2)c1,nt,22%,-14%,nt,0%,16µM*
CCOC(=O)c1c(NS(=O)(=O)Cc2ccccc2)sc2c1CCCC2,nt,-2%,-2%,nt,12%,28%
Cc1cc(C)c(NC(=O)c2c[nH]c(=S)n2-c2ccc(F)cc2)c(C)c1,nt,7.9µM*,19%,nt,?,44%
Cc1ccc2c(c1C)-c1c(ccc(C)c1C)C(=O)C2=O,10µM*,1%,45µM*,?,nt,-29%
Cc1c(CN2CCOc3c(cc(-c4ncc(C(F)(F)F)cc4Cl)cc3OCC3CCCO3)C2)cnn1C (centres undefined),-18%,nt,nt,i,nt,nt
CCOC(=O)Nc1ccc2c(c1)N(C(=O)CCN(CC)CC)c1ccccc1S2=O (centres undefined),?,6%,-2%,10µM*,1%,0%
CC(C)C[C@@H](CN1CCCC1CN1C(=S)NC[C@@H]1Cc1ccc(O)cc1)N1C[C@H](Cc2ccccc2)N(CC2CCCCCC2)C1=S (some centres undefined),-27%,4%,4%,-24%,nt,-6%
COC(COC(N)=O)C1=C(N2CC2)C(=O)C(C)=C(N2CC2)C1=O (centres undefined),2.8µM*,-12%,-22%,?,nt,-3%
CC(C)c1cc[n+](-c2nc([O-])sc2C=O)cc1,-6%,28µM*,-17%,nt,-1%,10%
C[C@@H]1CN(CC(=O)Nc2ccc3c(c2)Cc2cccc(-c4cc(=O)cc(N5CCOCC5)o4)c2S3)C[C@H](C)O1,nt,0%,nt,nt,nt,nt

# Compound activity: PubChem BioAssay, National Center for Advancing Translational Sciences (NCATS)
